Compounds with a hit are over-represented: about 0.41% of the library has one in this group of screens.
aGlu spleen mod: inhibits or activates alpha-glucosidase in human spleen homogenate; P10253; human spleen homogenate, 4-MU-alpha-glucoside fluorescence; Potency, µM (series often up to 79.9 µM), for inactives: at the highest dose activity change, negative = inhibition, actives largely listed as inhibitors; 0.006% of 240,000 active;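 also: potency is read from the fitted curve at half-maximal effect; 0% = enzyme with vehicle and -100% = no enzyme basal signal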
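Human spleen homogenate (1 ug) with 4-methylumbelliferyl-alpha-D-glucopyranoside (1 mM final) in 50 mM citrate/phosphate pH 5.0, 0.01% Tween-20; 40 min at 37 C. Stopped at pH 10; 4-MU fluorescence Ex 365/Em 440 nm; AC50 by Hill fit.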
GAA inh: alpha-glucosidase (human) inhibition; purified human GAA, 4-MU-alpha-glucoside fluorescence; Potency, µM (titrated, usually from 76.9 µM), for inactives: at the highest dose activity change, negative = inhibition, most hits filed as inhibitors; 0.005% of 200,000 active; P10253;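 also: potency is read from the fitted curve at half-maximal effect; plate controls were uninhibited enzyme wells for no effect and no-enzyme background for full effect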
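Endpoint fluorogenic read: 20 min room-temperature reaction of 4 nM human alpha-glucosidase with 400 uM 4-methylumbelliferyl-alpha-D-pyranoside, pH 5.0, quenched with 1M NaOH/1M glycine pH 10. AC50 from Hill modeling.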
GAA glycogen: GAA glycogen-cleavage inhibition or activation. P10253. recombinant GAA, glycogen substrate, Amplex Red glucose oxidase fluorescence. Potency, µM (series often up to 76.4 µM), without a hit: top-dose activity change, negative = inhibition, hits mostly inhibitors. 0.38% of 300,000 active. AID 2100;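 also: potency is read from the fitted curve at half-maximal effect; 0% = full enzyme reaction and -100% = no-enzyme basal signal; the screen sought inhibitors and activators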
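Recombinant human enzyme (4 nM); glycogen substrate; 37 C, 40 min, pH 5.0. Readout: coupled glucose oxidase/Amplex Red fluorescence.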
GLA inh pH 4.5: blocks human alpha-galactosidase A at pH 4.5; AID 1467; P06280; 230,000 tested, under 10 active; purified enzyme, 4-MU-alpha-Gal fluorescence, pH 4.5; activity change, negative = inhibition, % at 105 µM;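 also: 0% = full activity with enzyme and -100% = basal without enzyme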
N370S GC mod: inhibits or activates N370S mutant glucocerebrosidase. P04062. N370S GC spleen homogenate, 4MU-glucoside fluorescence. Potency, µM (top dose mostly 59.4 µM), inactives show at the highest dose activity change, negative = inhibition, most hits filed as inhibitors. 0.092% of 330,000 active. AID 2101;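 also: potency is read from the fitted curve at half-maximal effect; 0% = full enzyme activity and -100% = no enzyme basal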
GLA spleen mod: inhibits or activates alpha-galactosidase in human spleen homogenate; 0.008% of 240,000 active; human spleen homogenate, 4MU-alpha-Gal fluorescence, 40 min; P06280; Potency, µM (top dose mostly 80 µM), for inactives: at the highest dose activity change, negative = inhibition, usual class: inhibitors;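 also: potency is read from the fitted curve at half-maximal effect; 0% = enzyme with vehicle and -100% = no enzyme basal signal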
Target sequence (P06280 32-429 limits assumed): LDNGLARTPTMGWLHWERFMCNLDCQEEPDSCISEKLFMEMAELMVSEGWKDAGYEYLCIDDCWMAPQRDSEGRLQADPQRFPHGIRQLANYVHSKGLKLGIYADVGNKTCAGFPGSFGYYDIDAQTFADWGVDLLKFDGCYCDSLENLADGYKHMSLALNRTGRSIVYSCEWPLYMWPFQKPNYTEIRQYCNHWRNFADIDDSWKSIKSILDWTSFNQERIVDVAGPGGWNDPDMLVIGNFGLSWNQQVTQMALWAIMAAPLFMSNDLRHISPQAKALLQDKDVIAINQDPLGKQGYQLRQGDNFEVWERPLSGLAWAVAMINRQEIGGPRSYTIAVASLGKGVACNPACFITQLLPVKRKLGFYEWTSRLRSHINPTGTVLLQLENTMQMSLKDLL
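Inhibition or activation of alpha-galactosidase in human spleen homogenate is scored by 4-MU fluorescence after 40 min at 37C, pH 5.0, with 1 mM substrate. AC50s come from concentration-response fitted to the Hill equation.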
Starred values were filed as active, the others as inactive; ? = inconclusive; · = no result given; [ ] = dose if it differs, or a comment. Calls follow the shape of the dose curve; as a rule, active = well fitted curve in the direction sought with a large enough effect; inconclusive = small, poorly fitted or top-dose-only effect, or another doubt; inactive = no such curve, though single readings can be large; an effect the other way counts as inactive or inconclusive.

SMILES | aGlu spleen mod | GAA inh | GAA glycogen | GLA inh pH 4.5 | N370S GC mod | GLA spleen mod
Cc1cc(C)cc(N(CC(=O)NC2CCCCCC2)S(=O)(=O)c2c(C)[nH]c(=O)[nH]c2=O)c1 | 5% | · | 4% | -3 | 0.71µM* | 7%
COc1ccc(Nc2nc(-c3ccccc3)nc3ccccc23)cc1 | · | · | -13% | · | ? | ·
O=C(NNc1nc2ccccc2nc1C(F)(F)F)c1ccccc1 | -18% | -4% | 11µM* | -2 | -6% | -8%
COc1cccc(CN(C)c2nc(-c3cccs3)nc3ccccc23)c1 | -3% | -12% | 10% | -2 | 1.6µM* | -9%
Oc1cccc(/C=N/N2CCN(c3ccccn3)CC2)c1 | 0% | · | ? | -7 | 1% | 0%
O=C(COc1ccccc1C(=O)N/N=C\c1ccc(O)c(O)c1)N/N=C/c1ccc(O)c(O)c1 | -21% | -6% | 3.1µM* | -5 | -3%[12.8 µM] | -8%
CCOC(=O)c1c(C)[nH]c(NC(=O)Nc2c(C)n(C)n(-c3ccccc3)c2=O)c1C | -20% | -4% | 32µM* | -3 | 3% | 1%
Cn1c(-c2cccc([N+](=O)[O-])c2)cnc1NCc1cccc([N+](=O)[O-])c1 | -4% | -6% | 22µM* | 9 | -13% | 1%
c1ccc(Nc2cc(Nc3ccccc3)[nH]n2)cc1 | -10% | -10% | 28µM* | 1 | 23% | -13%
COc1cccc(-c2nccc(NCc3cccs3)n2)c1 | 9% | · | · | · | 4µM* | 5%
COc1ccc(S(=O)(=O)c2c(C)c(NS(=O)(=O)c3ccccc3)cc(C)c2O)cc1 | -4% | -2% | ? | -1 | 11% | -1%
CCOC(=O)C1=C(C)N=C2c3ccccc3C(=O)C2C1c1ccc(Cl)cc1 (configuration not stated) | -10% | -3% | -29% | 1 | -5%[12.8 µM] | -2%
CCOc1ccc(OCCC(=O)OCC(=O)Nc2cc(C)nn2-c2ccccc2)cc1 | · | · | · | · | -7% | ·
c1ccc(CNc2nc(-c3ccccc3)nc3ccccc23)cc1 | · | · | -12%[76.3 µM] | · | ? | ·
C#CCOCCOCCOCCNc1nc(N2CCOCC2)nc(N2CCN(C(=O)[C@H]([C@@H](C)CC)n3cc(CCCN=C(N)N)nn3)CC2)n1 | -7% | 6% | 3% | -6 | 4% | 11%
O=C(CSc1ccc2ccccc2c1)N1CCN(c2ccc(O)cc2)CC1 | -3% | · | 16µM* | 0 | -22% | -1%
O=C(O)/C=C/C(=O)Nc1ccc(O)cc1 | 2% | -1% | 32µM* | -1 | ? | -6%
COC(=O)c1cc(Oc2ccc(C(=O)OC)cc2N)cc(C(=O)OC)c1 | -3% | 4% | -8% | 0 | 3% | -2%
COc1ccc(C(c2c(NC(C)=O)sc3c2CCCC3)N2CCN(CCO)CC2)cc1OC (configuration not stated) | 2% | 5% | -1% | 1 | 14µM* | -4%
COc1ccc(NS(=O)(=O)c2ccc3c(c2)n(C)c(=O)c(=O)n3C)cc1Cl | · | · | 18%[76.3 µM] | · | · | ·
COc1ccc([C@]23Cc4cc(OC)c(OC)cc4C(O2)c2c(cc(-c4ccccc4)oc2=O)O3)cc1 | · | · | -8%[15.3 µM] | · | -6%[12.8 µM] | ·
COC(=O)C/C=C1\c2ccc3c(c2[C@@H](OC)[C@@H]1C)OCO3 | -5% | · | · | 1 | -3% | -3%
CCOc1ccc(-c2cc3nc(C4CCN(C(=O)OC(C)(C)C)CC4)c(C(=O)Nc4ccc(C)cc4C)cn3n2)cc1 | · | · | 35µM* | · | · | ·
CCc1ccc(C(=O)c2cn(CC(=O)Nc3ccc(F)cc3)c3cc4c(cc3c2=O)OCO4)cc1 | · | · | -8%[76.3 µM] | · | · | ·
CCO[Si](CCCN)(OCC)OCC | 6% | · | · | · | -3% | -4%
COC(=O)[C@H]1O[C@@H](c2cc(OC)c(C)c(OC)c2O)[C@H](C)[C@@H](O)[C@H]1C | 3% | · | · | -5 | -2% | 3%
COc1cc(-c2nc3sccn3c2Nc2c(C)cccc2C)ccc1O | · | · | -18%[76.3 µM] | · | · | ·
CCc1cccc(C)c1Nc1c(-c2cccc(O)c2)nc2sccn12 | · | · | 35µM* | · | · | ·

From PubChem BioAssay
